# Test results as given in PubChem BioAssay (NCATS).
# Records with an inconclusive call do not appear. The source made the active and inactive calls. Calls follow the shape of the dose curve; as a rule, active = well fitted activation curve with a large enough effect in the main read-out, with a control signal flat (not every such curve was filed as active); inconclusive = small, poorly fitted or top-dose-only effect, or effect the other way, or a change in a side signal; inactive = flat fitted curve, though single readings scatter.
# Biological target: 3',5'-cyclic-AMP phosphodiesterase 4B (Homo sapiens) (UniProt Q07343)
# Sequence (Q07343 whole entry, looked up): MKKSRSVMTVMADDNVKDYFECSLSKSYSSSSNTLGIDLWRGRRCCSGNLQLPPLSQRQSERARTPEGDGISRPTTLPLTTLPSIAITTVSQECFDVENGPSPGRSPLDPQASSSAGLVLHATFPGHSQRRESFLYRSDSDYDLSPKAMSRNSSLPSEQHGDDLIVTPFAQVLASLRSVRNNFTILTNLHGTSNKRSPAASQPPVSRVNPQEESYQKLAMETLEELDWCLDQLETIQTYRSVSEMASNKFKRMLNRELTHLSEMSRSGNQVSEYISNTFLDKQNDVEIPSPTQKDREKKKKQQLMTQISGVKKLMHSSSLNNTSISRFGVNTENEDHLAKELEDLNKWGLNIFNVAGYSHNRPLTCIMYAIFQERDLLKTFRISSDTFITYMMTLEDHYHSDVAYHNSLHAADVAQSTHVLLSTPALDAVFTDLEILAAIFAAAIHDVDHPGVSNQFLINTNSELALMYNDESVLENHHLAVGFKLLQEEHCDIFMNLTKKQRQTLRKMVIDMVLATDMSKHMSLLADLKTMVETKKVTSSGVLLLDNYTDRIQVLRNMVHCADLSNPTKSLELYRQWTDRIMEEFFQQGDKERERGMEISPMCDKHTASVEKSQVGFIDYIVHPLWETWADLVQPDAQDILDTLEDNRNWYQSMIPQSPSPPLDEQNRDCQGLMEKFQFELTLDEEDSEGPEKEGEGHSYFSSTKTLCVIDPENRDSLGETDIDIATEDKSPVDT
# Assay: qHTS Assay for Inhibitors of PDE-IV (AID 607); also: % of control where 0% means no effect
# Conditions: HEK293 ACTOne CNG channel cells, membrane potential fluorescence; series mostly up to 22.9 µM; activation (PDE inhibition): at the top concentration
# Description: NIH Chemical Genomics Center [NCGC]
# NIH Molecular Libraries Screening Centers Network [MLSCN]
# The cyclic nucleotide phosphodiesterases (PDEs) are proteins that catalyze hydrolysis of 3', 5'-cyclic nucleotides, such as cyclic adenosine monophosphate (cAMP) and cyclic guanosine monophosphate (cGMP), to their corresponding 5'-nucleotide monophosphates. These enzymes play an important role in controlling cellular concentrations of cyclic nucleotides and have a central role in a variety of intracellular signaling events. cAMP PDEs are emerging as a promising class of drug targets in asthma and cardiovascular disease therapeutic areas.
# There are no commercially available cell-based screening assays for PDE inhibitors: currently biochemical assays are done using pure substrates (cAMP or cGMP) and purified recombinant PDE enzymes. As with other biochemical screens on intracellular targets, false positives and false negatives may result from issues involving cell membrane permeability, cellular metabolism, and the like.
# Here we report the development of a cell-based screening assay for cAMP phosphodiesterase (PDE) inhibitors. The assay is based on the BD ACTOne# technology (BD Biosciences) which utilizes a modified cyclic nucleotide-gated channel (CNG) to monitor intracellular cAMP changes in live cells. The CNG channel is localized on the plasma membrane, and opens when the intracellular cAMP level increases, resulting in ion flux and cell membrane depolarization. The influx of cations through the CNG channel can be quantified using membrane potential (MP) dyes. We modified the BD ACTOne technology to allow the detection of PDE inhibitors, and performed an inhibitor screen for PDE-IV, which is expressed endogenously in HEK293 cells. We optimized this assay in homogeneous 1536-well plate assay format for high throughput screening.
# NCGC Assay Protocol Summary:
# The medium contained 10% FBS (Invitrogen), 2 mM L-glutamine, and 250 ug/ml G418 (Cellgro) and 1 ug/ml puromycin (Clontech). ACTOneTM parental cells (BD Biosciences) were maintained in the same medium without puromycin.
# The activity of the CNG channel was measured by BD ACTOneTM membrane potential dye kit (BD Biosciences). Forskolin, a positive control for cAMP activation and RO 20-1724, a PDE inhibitor, were both purchased from Sigma and solublized in DMSO.
# Sequence,Parameter,Value,Description
# 1,Reagent,3 uL,1000 cells/well 1536 TC treated Black plate
# 3,Compound,0.5 uL,Kalypsys dispense RO 20-1724 100 uM final [A]
# 4,Reagent,3 uL,BD membrane potential dye
# 6,Compound,23 nL,Final concentration was 0.7nM to 22.9uM
# 8,Detector,EX 535 / EM 590 [B],Envision
# Footnotes: [A] The stock 2 mM RO 20-1724 PDE inhibitor was made in 10 % DMSO. Parental cell line received 10 uM forskolin + 100 uM RO. [B] Envsion settings: Bottom Excitation 535/20 nm top emission 590/20, gain of 150 and 5 flashes per well.
# Keywords: PDE, PDE-IV, cytotoxicity, flourescence, MLSMR, MLSCN, NIH Roadmap, qHTS, NCGC
Structure (SMILES),activation (PDE inhibition),outcome
CCc1oc2ccccc2c1C(=O)c1cc(Br)c(O)c(Br)c1,14.1% (inactive),–
CN1CCc2cccc3c2[C@H]1Cc1ccc(O)c(O)c1-3,7.59% (inactive),–
CCOC(=O)c1ccc(N)cc1,-5.84% (inactive),–
CCCc1ncc(C[n+]2ccccc2C)c(N)n1,-1.42% (inactive),–
CCN(CC)CCNc1ccc(CO)c2sc3ccccc3c(=O)c12,19% (inactive),–
C[N+]1(C)CCC(=C(c2ccccc2)c2ccccc2)CC1,-5.53% (inactive),–
CCN(CC)CCNC(=O)c1cc(Br)c(N)cc1OC,2.03% (inactive),–
Cl/C(=C\n1cncn1)c1ccc(Cl)cc1Cl,-19.2% (inactive),–
CCN(CC)CCNC(=O)COc1ccc(OC)cc1,19.1% (inactive),–
NC(N)=NCc1cccc(I)c1,-2.67% (inactive),–
NS(=O)(=O)Cc1noc2ccccc12,-7.77% (inactive),–
O=C(O)CCc1nc2ccccc2[nH]1,-4.06% (inactive),–
O=C1C(=O)c2ccccc2C(O)=C1C1CCC(c2ccc(Cl)cc2)CC1 (stereo not given),-7.03% (inactive),–
CN1CCC(OC(c2ccccc2)c2ccccc2)CC1,27.3% (inactive),–
COc1ccc(C(=O)c2ccccc2)c(O)c1,27.1% (inactive),–
Nc1ccc(C(=O)NCC(=O)O)cc1,2.4% (inactive),–
COc1ccc(C(=O)c2ccccc2O)c(O)c1,17.2% (inactive),–
CN(C)CCC[C@@]1(c2ccc(F)cc2)OCc2cc(C#N)ccc21,–,inactive
O=C1C(O)=C(O)C(=O)C(O)=C1O,-7.34% (inactive),–
CC(C)(C)NC[C@H](O)COc1nsnc1N1CCOCC1,–,inactive

Structure (SMILES),activation (PDE inhibition),outcome
O=C(O)CCC(=O)Nc1ccc(S(=O)(=O)Nc2nccs2)cc1,0.308% (inactive),–
CN=C(N)NCCC[C@H](N)C(=O)O,-2.7% (inactive),–
CC(C)(C)NC[C@H](O)COc1cccc2c1CCCC2=O,–,inactive
O=C1C(CCS(=O)c2ccccc2)C(=O)N(c2ccccc2)N1c1ccccc1 (stereo not given),5.15% (inactive),–
CCCN(CCC)S(=O)(=O)c1ccc(C(=O)O)cc1,5.46% (inactive),–
COc1cc(C)nc(-n2nc(C)cc2OC)n1,3.45% (inactive),–
NS(=O)(=O)c1cc(C(=O)O)cc(N2CCCC2)c1Oc1ccccc1,-1.27% (inactive),–
CCCCNc1ccc(C(=O)OCCOCCOCCOCCOCCOCCOCCOCCOCCOC)cc1,20.5% (inactive),–
COc1cc(C(=O)NCc2ccc(OCCN(C)C)cc2)cc(OC)c1OC,7.03% (inactive),–
N=C(N)N1CCc2ccccc2C1,-7.65% (inactive),–
COc1cc(NS(=O)(=O)c2ccc(N)cc2)ncn1,10.3% (inactive),–
Nc1ccc(S(=O)(=O)Nc2cnc3ccccc3n2)cc1,–,inactive
CNCCc1ccccn1,-4.05% (inactive),–
CN1CCC[C@@H]1CCO[C@](C)(c1ccccc1)c1ccc(Cl)cc1,6.84% (inactive),–
CCOc1ccc(NC(C)=O)cc1,-15.5% (inactive),–
Cc1cc(-c2ccccc2)nnc1NCCN1CCOCC1,-0.386% (inactive),–
CCc1cc(Cl)c(OC)c(C(=O)NC[C@@H]2CCCN2CC)c1O,28.7% (inactive),–
COc1cc(N)c(Cl)cc1C(=O)NC1CCN(Cc2ccccc2)CC1,-1.86% (inactive),–
c1ccc(CC2=NCCN2)cc1,0.0692% (inactive),–
CC[C@H](c1ccc(O)cc1)[C@@H](CC)c1ccc(O)cc1,-16% (inactive),–
